In PubChem BioAssay (NCATS):
Several values for one entry are separate records, joined by “and”; a condition that tells them apart may be missing. Equal values may be shown once. Activity calls are given as the source filed them. Unless noted, the call rests on the fitted dose curve; in most records, active means well fitted curve in the direction sought with a large enough effect; inconclusive means small, poorly fitted or top-dose-only effect, or another doubt; inactive means no such curve, though single readings can be large; an effect the other way counts as inactive or inconclusive.

What was measured:
[1] = target: Cytochrome P450 3A4 (Homo sapiens) (UniProt P08684); assay: qHTS Assay for Inhibitors and Substrates of Cytochrome P450 3A4 (AID 884); further: series mostly up to about 57 µM; on the % scale 0 is the no-effect control and ±100 the full control effect; nearly all actives have a fitted effect of over 50% in size
Sequence of Cytochrome P450 3A4 (Homo sapiens) (P08684 whole entry, looked up): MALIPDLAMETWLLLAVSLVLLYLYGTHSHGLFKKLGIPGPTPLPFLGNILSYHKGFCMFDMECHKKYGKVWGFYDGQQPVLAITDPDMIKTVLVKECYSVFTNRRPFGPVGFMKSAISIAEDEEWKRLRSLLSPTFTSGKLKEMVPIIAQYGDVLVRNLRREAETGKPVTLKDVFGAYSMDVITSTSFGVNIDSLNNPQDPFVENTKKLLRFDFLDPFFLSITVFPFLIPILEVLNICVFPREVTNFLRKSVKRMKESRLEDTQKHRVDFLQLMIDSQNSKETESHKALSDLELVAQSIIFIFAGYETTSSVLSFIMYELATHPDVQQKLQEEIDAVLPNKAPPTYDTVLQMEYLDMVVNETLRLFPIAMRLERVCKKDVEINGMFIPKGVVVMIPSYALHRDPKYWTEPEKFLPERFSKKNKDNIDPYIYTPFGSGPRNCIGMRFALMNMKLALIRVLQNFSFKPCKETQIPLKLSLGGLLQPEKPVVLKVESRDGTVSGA
Method in brief: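 20 nM human CYP3A4 with 25 uM Luciferin-PPXE (at KM) in 200 mM KPO4, preincubated 10 min with compound; NADPH regeneration started a 60 min RT reaction. Luciferin detected by luminescence, normalized to 57 uM ketoconazole as full inhibition.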

[2] = MultiTox-Fluor Cytotoxicity Assay - LYMP1-001 - Live Cells (AID 947); further: potency means the concentration at half of the fitted maximal effect
[3] = MultiTox-Fluor Cytotoxicity Assay - LYMP1-002 - Dead Cells (AID 960); further: nearly all actives have a fitted effect of over 60% in size; further: potency means the concentration at half of the fitted maximal effect
Method in brief: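 Human lymphoblastoid cells (LYMP1-002), 2500/well in complete medium, were exposed to compounds for 16 hr at 37 C. Dead-cell protease activity was read as bis-AAF-R110 fluorescence (Ex/Em 485/520), normalized to DMSO and 15 uM tetraoctylammonium bromide; AC50 from Hill fits.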

[4] = Cell Viability - LYMP2-015 (AID 971);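 further: cells exposed to compound for 24 h; nearly all actives have a fitted effect of over 55% in size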; further: potency means the concentration at half of the fitted maximal effect
Method in brief: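 Human lymphoblastoid cells (2500/well) in complete medium were preincubated 5 hr at 37 C, then compound-treated 24 hr at 37 C. Intracellular ATP was read by CellTiter-Glo luminescence after 30 min at room temperature; AC50 came from Hill-equation concentration-response fits.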

[5] = target: Vitamin D3 receptor (Homo sapiens) (UniProt P11473); assay: qHTS assay for small molecule agonists of vitamin D receptor signaling (AID 588543; calls by dose curve;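 further: 0% = DMSO basal and 100% = reference agonist control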)
Sequence of Vitamin D3 receptor (Homo sapiens) (P11473 whole entry, looked up): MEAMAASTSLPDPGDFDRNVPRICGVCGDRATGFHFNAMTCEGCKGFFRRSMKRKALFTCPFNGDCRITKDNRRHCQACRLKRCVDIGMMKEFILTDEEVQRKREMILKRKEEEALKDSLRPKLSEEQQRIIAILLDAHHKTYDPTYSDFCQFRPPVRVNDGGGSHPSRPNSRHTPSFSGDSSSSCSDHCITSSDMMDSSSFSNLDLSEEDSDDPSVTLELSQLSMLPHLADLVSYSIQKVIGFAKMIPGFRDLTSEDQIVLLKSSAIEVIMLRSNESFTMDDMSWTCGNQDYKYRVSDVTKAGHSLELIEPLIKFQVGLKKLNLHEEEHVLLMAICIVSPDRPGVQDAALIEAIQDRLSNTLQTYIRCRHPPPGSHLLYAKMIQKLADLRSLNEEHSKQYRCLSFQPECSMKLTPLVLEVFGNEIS
Method in brief: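 Agonist-mode beta-lactamase reporter: HEK293T VDR-UAS-bla cells in charcoal-stripped 2% FBS, compound series 16 h 37 C, CCF4 2 h RT. EC50 from Hill fit, scaled against DMSO and 50 nM calcitriol control.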

[6] = qHTS assay for small molecule activators of the p53 signaling pathway (AID 651743; active means well fitted activation curve with a large enough effect in the signal ratio, not every such curve was filed as active; inconclusive means small, poorly fitted or top-dose-only effect, or a change in a side signal; the % refers to the signal ratio; further: potency means the concentration at half of the fitted maximal effect; on activation: series mostly up to about 92 µM; % of control where 0% means no effect); conditions: HCT-116 p53RE-bla, beta-lactamase FRET ratio, 16 h; activation: stronger effect = higher value
Method in brief: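 Screen for p53 pathway agonists uses stably transfected p53RE-bla HCT-116 cells, 4,000 per well, treated 16 h at 37 C with compounds in DMSO.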

[7] = qHTS assay for small molecule disruptors of the mitochondrial membrane potential - 1 hr assay (AID 651754; calls by dose curve; further: on the % scale 0 is the no-effect control and ±100 the full control effect; nearly all actives have a fitted effect of over 35% in size)
Method in brief: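 HepG2 cells, attached overnight at 37C, were exposed to compound or DMSO vehicle for 1 hr at 37C, 5% CO2, then stained with Mito-MPS dye for 30 min. Red aggregate versus green monomer fluorescence reports membrane potential.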

[8] = qHTS assay for small molecule disruptors of the mitochondrial membrane potential - 5 hr assay (AID 651755; calls by dose curve; further: on the % scale 0 is the no-effect control and ±100 the full control effect; nearly all actives have a fitted effect of over 40% in size)
Method in brief: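 HepG2, 2,000 cells/well, overnight attach; cpd or DMSO 5 hr, 37C/5% CO2; Mito-MPS 30 min 37C; fluor 490/535 + 540/590 nm.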

[9] = qHTS assay for environmental chemicals that activate the Aryl hydrocarbon Receptor (AhR) signaling pathway (AID 651777); conditions: 1A2-DRE human hepatoma cells, luciferase, 24 h; activation: stronger effect = higher value; further: % of control where 0% means no effect; nearly all actives have a fitted effect of over 15% in size
Method in brief: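 Luminescence read-out: One-Glo added for 30 min at RT after 24 hr compound treatment (37 C, 5% CO2) of human hepatoma cells expressing a DRE/CYP1A2 promoter–luciferase reporter; increased signal indicates AhR activation.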

[10] = qHTS assay for small molecule agonists of the antioxidant response element (ARE) signaling pathway measured by Nrf2-dependant transcriptional activity (AID 720636; active means well fitted curve in the direction sought with a large enough effect in the repeat runs; inconclusive means weak or mixed curves; inactive means no such curve, though single readings can be large; an effect the other way counts as inactive or inconclusive; further: potency means the concentration at half of the fitted maximal effect;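 on activation: HepG2 cells with an ARE-driven luciferase reporter; % of control where 0% means no effect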)
Method in brief: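 HepG2 ARE-luc reporter line, 1% dialyzed FBS; 6 hr attachment at 37 C, compound pinned in, 16 hr at 37 C/5% CO2; ONE-Glo, 30 min RT, luminescence read.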

[11] = target: Nuclear receptor subfamily 1 group I member 2 (Rattus norvegicus) (UniProt Q9R1A7); assay: qHTS assay for small molecule activators of the rat pregnane X receptor (rPXR) signaling pathway (AID 651751; call rule not given here; further: 0% is about no effect); conditions: rPXR reporter cells, luciferase (One-Glo), 24 h
Sequence of Nuclear receptor subfamily 1 group I member 2 (Rattus norvegicus) (Q9R1A7 whole entry, looked up): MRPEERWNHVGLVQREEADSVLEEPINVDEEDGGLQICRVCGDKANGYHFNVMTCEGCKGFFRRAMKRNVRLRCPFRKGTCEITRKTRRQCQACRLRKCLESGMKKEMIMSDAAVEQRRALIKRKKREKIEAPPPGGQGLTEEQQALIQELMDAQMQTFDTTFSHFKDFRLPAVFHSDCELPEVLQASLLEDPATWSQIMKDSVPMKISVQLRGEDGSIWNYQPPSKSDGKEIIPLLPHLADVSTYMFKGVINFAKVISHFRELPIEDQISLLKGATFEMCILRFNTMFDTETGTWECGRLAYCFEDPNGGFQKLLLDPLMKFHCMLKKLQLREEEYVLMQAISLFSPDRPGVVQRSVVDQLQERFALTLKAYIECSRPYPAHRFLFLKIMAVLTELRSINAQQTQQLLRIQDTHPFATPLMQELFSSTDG

[12] = qHTS assay for small molecule activators of the human pregnane X receptor (PXR) signaling pathway (AID 720659; call rule not given here; further: 0% is about no effect)
[13] = Cell Viability - LYMP2-009 (AID 968);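 further: cells exposed to compound for 24 h at 37 °C; nearly all actives have a fitted effect of over 55% in size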; further: potency means the concentration at half of the fitted maximal effect
[14] = target: Peroxisome proliferator-activated receptor gamma (Homo sapiens) (UniProt P37231); assay: qHTS assay for small molecule agonists of peroxisome proliferator-activated receptor gamma signaling (AID 588536; active means well fitted curve in the direction sought with a large enough effect in the signal ratio, with a control signal flat, not every such curve was filed as active; inconclusive means small, poorly fitted or top-dose-only effect, or effect the other way, or a change in a side signal; inactive means no such curve, though single readings can be large or run the other way; the % refers to the signal ratio;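 further: 0% = DMSO basal wells and 100% = rosiglitazone at 2 µM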)
Sequence of Peroxisome proliferator-activated receptor gamma (Homo sapiens) (P37231 whole entry, looked up): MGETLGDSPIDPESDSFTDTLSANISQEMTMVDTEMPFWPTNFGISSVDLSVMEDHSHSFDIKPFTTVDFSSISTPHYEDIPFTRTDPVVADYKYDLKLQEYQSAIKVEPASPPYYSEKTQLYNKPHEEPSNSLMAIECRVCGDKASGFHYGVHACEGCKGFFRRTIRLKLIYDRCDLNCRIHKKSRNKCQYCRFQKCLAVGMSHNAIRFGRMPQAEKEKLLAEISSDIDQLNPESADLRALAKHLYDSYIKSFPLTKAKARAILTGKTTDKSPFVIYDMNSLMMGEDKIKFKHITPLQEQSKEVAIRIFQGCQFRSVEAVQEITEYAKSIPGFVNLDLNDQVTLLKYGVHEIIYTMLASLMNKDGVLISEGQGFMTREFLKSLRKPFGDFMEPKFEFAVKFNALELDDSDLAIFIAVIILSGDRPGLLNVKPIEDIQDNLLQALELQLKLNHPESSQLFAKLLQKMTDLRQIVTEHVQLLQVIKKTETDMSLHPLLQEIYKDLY
Method in brief: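 GeneBLAzer PPAR-gamma-UAS-bla HEK293 cells in 1% charcoal/dextran-treated FBS medium were treated 16 h at 37 C with compounds. Beta-lactamase activity was read by CCF4 ratio (460/530 nm). Response was normalized to 2 uM rosiglitazone (100%) and DMSO, then Hill-fitted for EC50 and efficacy.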

[15] = qHTS assay for small molecule agonists of retinoid X receptor alpha signaling (AID 588544; calls by dose curve;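 on activation: 0% = DMSO basal wells and 100% = reference agonist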); conditions: HEK293T RXRa-UAS-bla, beta-lactamase reporter, 18 h; 530 nm emission
[16] = target: Retinoic acid receptor RXR-alpha (Homo sapiens) (UniProt P19793); assay: as above
Sequence of Retinoic acid receptor RXR-alpha (Homo sapiens) (P19793 whole entry, looked up): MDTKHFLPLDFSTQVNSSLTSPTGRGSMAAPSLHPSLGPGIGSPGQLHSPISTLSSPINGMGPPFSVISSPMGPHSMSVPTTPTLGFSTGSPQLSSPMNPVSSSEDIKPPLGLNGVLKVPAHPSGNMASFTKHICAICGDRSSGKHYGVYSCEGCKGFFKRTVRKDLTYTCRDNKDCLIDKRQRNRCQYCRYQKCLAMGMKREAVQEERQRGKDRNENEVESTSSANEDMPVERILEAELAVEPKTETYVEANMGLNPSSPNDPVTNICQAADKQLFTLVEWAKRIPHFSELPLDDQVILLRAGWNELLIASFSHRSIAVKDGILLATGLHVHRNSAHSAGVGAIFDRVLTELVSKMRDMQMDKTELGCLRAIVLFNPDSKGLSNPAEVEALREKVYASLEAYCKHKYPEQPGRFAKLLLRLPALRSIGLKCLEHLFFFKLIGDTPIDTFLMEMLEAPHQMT

[17] = target: Thyroid hormone receptor beta (Homo sapiens) (UniProt P10828); assay: qHTS assay for small molecule antagonists of thyroid hormone receptor beta signaling (AID 588547; active means well fitted inhibition curve with a large enough effect in the signal ratio, with a control signal flat, not every such curve was filed as active; inconclusive means small, poorly fitted or top-dose-only effect, or effect the other way, or a change in a side signal; the % refers to the signal ratio;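 further: cells stimulated with 0.4 nM T3 agonist during compound exposure; series mostly up to about 77 µM; on the % scale 0 is the no-effect control and ±100 the full control effect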); conditions: TR-UAS-bla HEK293, beta-lactamase ratio, antagonist mode, 18 h
Sequence of Thyroid hormone receptor beta (Homo sapiens) (P10828 whole entry, looked up): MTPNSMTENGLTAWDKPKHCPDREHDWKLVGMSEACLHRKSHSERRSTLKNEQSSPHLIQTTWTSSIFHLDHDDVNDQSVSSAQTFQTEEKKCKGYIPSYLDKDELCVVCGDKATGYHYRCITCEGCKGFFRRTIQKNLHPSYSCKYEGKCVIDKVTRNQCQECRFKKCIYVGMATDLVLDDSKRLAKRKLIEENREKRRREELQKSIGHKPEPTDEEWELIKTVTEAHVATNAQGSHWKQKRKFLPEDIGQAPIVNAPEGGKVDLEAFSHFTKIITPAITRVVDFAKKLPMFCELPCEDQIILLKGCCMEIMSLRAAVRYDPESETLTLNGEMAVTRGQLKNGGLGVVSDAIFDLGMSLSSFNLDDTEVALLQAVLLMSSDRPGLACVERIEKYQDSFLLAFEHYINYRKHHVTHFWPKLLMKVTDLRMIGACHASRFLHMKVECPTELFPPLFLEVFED
Method in brief: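 Inhibition of T3-driven (0.4nM final) beta-lactamase reporter activity was measured over 0.59 nM to 92 uM compound after 18 h at 37 C. The cells were GripTite HEK293 TR-UAS-bla in charcoal/dextran-stripped serum, with CCF4 ratio read-out and IC50 from Hill fits.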

[18] = target: Tumor necrosis factor (Homo sapiens) (UniProt P01375); assay: qHTS assay to identify small molecules that stimulate Tumor Necrosis Factor-alpha (TNF-alpha) secretion (AID 651757; active means well fitted curve in the direction sought with a large enough effect in the signal ratio; inconclusive means small, poorly fitted or top-dose-only effect, or a change in a side signal; inactive means no such curve, though single readings can be large or run the other way; the % refers to the signal ratio; further: 0% is about no effect)
Sequence of Tumor necrosis factor (Homo sapiens) (P01375 whole entry, looked up): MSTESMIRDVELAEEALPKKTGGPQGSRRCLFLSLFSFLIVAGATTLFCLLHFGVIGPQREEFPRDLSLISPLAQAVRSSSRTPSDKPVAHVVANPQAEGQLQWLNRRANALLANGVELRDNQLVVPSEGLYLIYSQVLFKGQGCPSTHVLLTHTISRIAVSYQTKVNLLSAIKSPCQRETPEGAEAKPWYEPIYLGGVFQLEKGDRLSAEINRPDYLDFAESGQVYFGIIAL
Method in brief: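 THP-1 cells were exposed to compounds for 17 hrs at 37 C, after which secreted TNF-alpha was measured by homogeneous HTRF (TR-FRET) using cryptate- and XL665-labeled anti-TNF-alpha antibodies, read after 3 hr at room temperature.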

[19] = qHTS assay for small molecule antagonists of the retinoid-related orphan receptor gamma (ROR-gamma) signaling pathway - cell viability counter screen (AID 720652; active means well fitted curve in the direction sought with a large enough effect in the repeat runs; inconclusive means weak or mixed curves; inactive means no such curve, though single readings can be large; an effect the other way counts as inactive or inconclusive;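 further: CHO reporter cells with doxycycline-induced ROR-gamma expression; series mostly up to about 92 µM; compound exposure lasted 16 hr before ATP read; on the % scale 0 is the no-effect control and ±100 the full control effect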)
Method in brief: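 Counter screen in CHO cells carrying TET-inducible ROR-gamma and an ROR response element-luciferase reporter; cells plated 5 hr, compound pinned, doxycycline added, then 16 hr at 37 C. Viability read as intracellular ATP by CellTiter-Glo luminescence.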

[20] = target: Estrogen receptor (Homo sapiens) (UniProt P03372); assay: qHTS assay for small molecule antagonists of estrogen receptor alpha signaling (AID 588513; active means well fitted curve in the direction sought with a large enough effect in the signal ratio, with a control signal flat, not every such curve was filed as active; inconclusive means small, poorly fitted or top-dose-only effect, or effect the other way, or a change in a side signal; inactive means no such curve, though single readings can be large or run the other way; the % refers to the signal ratio; further: potency means the concentration at half of the fitted maximal effect)
Sequence of Estrogen receptor (Homo sapiens) (P03372 whole entry, looked up): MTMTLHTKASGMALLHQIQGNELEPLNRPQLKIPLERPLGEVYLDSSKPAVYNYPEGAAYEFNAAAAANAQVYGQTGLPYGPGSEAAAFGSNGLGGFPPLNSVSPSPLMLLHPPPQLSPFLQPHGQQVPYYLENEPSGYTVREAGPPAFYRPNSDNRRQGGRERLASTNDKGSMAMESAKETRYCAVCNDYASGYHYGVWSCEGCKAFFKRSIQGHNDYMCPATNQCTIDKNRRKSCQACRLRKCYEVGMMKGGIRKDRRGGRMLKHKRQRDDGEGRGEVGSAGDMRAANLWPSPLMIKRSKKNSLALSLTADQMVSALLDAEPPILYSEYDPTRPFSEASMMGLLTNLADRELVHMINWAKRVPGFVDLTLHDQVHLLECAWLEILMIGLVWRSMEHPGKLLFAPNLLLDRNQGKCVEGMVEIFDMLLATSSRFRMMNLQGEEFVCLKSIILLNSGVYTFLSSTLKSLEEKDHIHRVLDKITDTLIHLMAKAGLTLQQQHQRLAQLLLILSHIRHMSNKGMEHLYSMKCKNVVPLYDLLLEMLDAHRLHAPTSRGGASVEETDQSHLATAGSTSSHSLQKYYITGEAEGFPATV
Method in brief: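 Antagonist mode: inhibition of 0.5 nM 17-beta-estradiol-driven beta-lactamase reporter in HEK 293 ER-alpha-UAS-bla cells, 18 h at 37C, CCF4 readout after 2 h at RT. Normalised to estradiol and DMSO; titration fitted to Hill.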

S=C1NC=NC2N=CNC12 (configuration not stated)
inactive: Potency [1] | Potency [2] | Potency [3] | Potency [4] | outcome [5] | Potency [7] | Potency [8] | activation [9] -2.14% | Potency [10] | max response [11] -8.03% | outcome [12]
active: Potency [6] 10 µM

CN(C)CCCCCCN(C)C
inactive: Potency [1] | Potency [2] | Potency [3] | Potency [13] | Potency [4] | outcome [14] | outcome [5] | outcome [16] | activity change % (negative = inhibition) [17] 5.32% | activation [6] -2.74% | Potency [7] | Potency [8] | outcome [18] | activation [9] 1.69% | Potency [10] | Potency [19]
-13.8%: max response [15]

CN(C)C=O
inactive: Potency [1] | Potency [3] | Potency [13] | Potency [4] | Potency [20] | outcome [14] | activity change % (negative = inhibition) [17] -4.62% and -13.9% and 12% | activation [6] -4.49% and -0.185% and 0.579% | outcome [18] | activation [9] 0.683% and 0.177% and 0.0089% | Potency [10] | Potency [19] | max response [11] 4.41% and 5.29% and 1.77% | outcome [12]

C=CC(=O)OCCOCCOCCOCCOC(=O)C=C
inactive: Potency [1] | outcome [5] | activation [6] 28.9% and 15.6% | Potency [7] | Potency [8] | outcome [18] | activation [9] 1.73% and 5.16% | Potency [19] | outcome [12]
active: Potency [2] 31.6 µM and 39.8 µM | Potency [3] 20 µM and 25.1 µM | Potency [13] 15.8 µM | Potency [4] 25.1 µM and 20 µM | Potency [20] 39.8 µM [inconclusive] | Potency [10] 66.8 µM

CCCCCCCCO
inactive: Potency [1] | Potency [2] | Potency [13] | Potency [4] | Potency [20] | outcome [14] | outcome [5] | outcome [16] | activity change % (negative = inhibition) [17] -10.6% and 5.6% and -2.56% | activation [6] -2.87% and -7.85% and -0.202% | Potency [7] | Potency [8] | outcome [18] | activation [9] -0.529% and -1.53% and 2.03% | Potency [10] | Potency [19] | max response [11] -3.47% and -2.32% and 2.37% | outcome [12]
-1.34% and -17.2% and -8.68%: max response [15]
